In PubChem BioAssay (EPA / NIEHS):
Calls of active or inactive are those of the source. Rule for the calls: active = hit-call score of the fitted dose curve at least 0.9, where 1 is the maximum; inactive = score below 0.9.

Columns and labels:
Details in all cases: mRNA level, 48 h; actives raise or lower the signal
[1] = read-out: Tumor necrosis factor receptor superfamily member 6 (Homo sapiens) (UniProt P25445); assay: LTEA_HepaRG_FAS: Life Technologies and Expression Analysis (LTEA) Assay for Fas cell surface death receptor (FAS) using HepaRG (AID 2283447)
Procedure, shortened: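 FAS transcript level was measured by TaqMan qRT-PCR against three housekeeping genes after 48 h chemical exposure. Cells were HepaRG, 0.5% DMSO vehicle, with a top concentration of 100 uM and half-log dilutions over eight points, in duplicate.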

[2] = read-out: Fatty acid synthase (Homo sapiens) (UniProt P49327); assay: LTEA_HepaRG_FASN: Life Technologies and Expression Analysis (LTEA) Assay for Fatty Acid Synthase (FASN) using HepaRG (AID 2283448)
Procedure, shortened: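 FASN expression changes, up or down relative to 0.5% DMSO, were measured by qRT-PCR in human HepaRG cells after 48 h treatment with chemicals at eight concentrations (half-log steps from 100 uM).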

[3] = read-out: Cyclin D2 (CCND2), CCND2 (gene 894); assay: LTEA_HepaRG_CCND2: Life Technologies and Expression Analysis (LTEA) Assay for Cyclin D2 (CCND2) using HepaRG (AID 2283449)
Procedure, shortened: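 Read-out is CCND2 mRNA level measured by qRT-PCR in human HepaRG liver cells and normalised to three housekeeping genes. Chemicals were applied for 48 h at up to 100 uM, with gain or loss fitted relative to 0.5% DMSO.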

[4] = read-out: Cyclin D1 (CCND1), CCND1 (gene 595); assay: LTEA_HepaRG_CCND1: Life Technologies and Expression Analysis (LTEA) Assay for Cyclin D1 (CCND1) using HepaRG (AID 2283451)
Procedure, shortened: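 Expression change is measured by qRT-PCR in HepaRG cells after 48 h treatment across eight concentrations topping at 100 uM, with duplicate wells and DMSO (0.5%) serving as baseline for bidirectional fitting.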

[5] = read-out: catalase (CAT), CAT (gene 847); assay: LTEA_HepaRG_CAT: Life Technologies and Expression Analysis (LTEA) Assay for catalase (CAT) using HepaRG (AID 2283452)
Procedure, shortened: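 Expression of CAT was quantified by TaqMan qRT-PCR with ACTB/GAPDH/POLR2A normalization after 48 h chemical exposure of HepaRG. Eight-point half-log series, top 100 uM, in 0.5% DMSO; gain or loss fitted against vehicle.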

[6] = read-out: flavin-containing dimethylaniline monooxygenases 3 (FMO3), FMO3 (gene 2328); assay: LTEA_HepaRG_FMO3: Life Technologies and Expression Analysis (LTEA) Assay for flavin-containing dimethylaniline monooxygenases 3 (FMO3) using HepaRG (AID 2283453)
Procedure, shortened: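 Differentiated HepaRG cells in serum-free induction medium, exposed 48 h in duplicate to 8 half-log concentrations up to 100 uM in 0.5% DMSO. FMO3 mRNA by qRT-PCR, normalized to ACTB, GAPDH, POLR2A; bidirectional fit vs DMSO.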

[7] = read-out: Cytochrome P450 (CYP1A1), CYP1A1 (gene 1543); assay: LTEA_HepaRG_CYP1A1: Life Technologies and Expression Analysis (LTEA) Assay for Cytochrome P450 (CYP1A1) using HepaRG (AID 2283454)
Procedure, shortened: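 Using HepaRG cultures with 0.5% DMSO as vehicle, eight-concentration exposures (max 100 uM) lasted 48 h. Transcript levels were measured by TaqMan qRT-PCR and normalized to ACTB, GAPDH and POLR2A.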

[8] = read-out: CFLAR gene, CFLAR (gene 8837); assay: LTEA_HepaRG_CFLAR: Life Technologies and Expression Analysis (LTEA) Assay for CFLAR gene using HepaRG (AID 2283455)
Procedure, shortened: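 HepaRG, 48 h exposure, 8-pt conc-response (100 uM top, half-log), 0.5% DMSO vehicle, duplicates. CFLAR expression by qRT-PCR; ACTB/GAPDH/POLR2A normalization; gain or loss fit vs DMSO baseline.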

[9] = read-out: Forkhead box O1 (FOXO1), FOXO1 (gene 2308); assay: LTEA_HepaRG_FOXO1: Life Technologies and Expression Analysis (LTEA) Assay for Forkhead box O1 (FOXO1) using HepaRG (AID 2283456)
Procedure, shortened: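 Readout is FOXO1 transcript level by multiplexed qRT-PCR against three housekeeping genes, curve-fitted in both directions relative to 0.5% DMSO vehicle. Human HepaRG cultures received chemicals for 48 h, up to 100 uM in half-log steps.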

[10] = read-out: growth arrest and DNA damage 45 (GADD45A), GADD45A (gene 1647); assay: LTEA_HepaRG_GADD45A: Life Technologies and Expression Analysis (LTEA) Assay for growth arrest and DNA damage 45 (GADD45A) using HepaRG (AID 2283458)
Procedure, shortened: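 Cells plated and cultured 48 h, switched to serum-free induction medium, then dosed for 48 h (100 uM top, half-log dilutions, 0.5% DMSO). RNA was isolated and transcript measured by Fluidigm qRT-PCR.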

[11] = read-out: Forkhead box O3 (FOXO3), FOXO3 (gene 2309); assay: LTEA_HepaRG_FOXO3: Life Technologies and Expression Analysis (LTEA) Assay for Forkhead box O3 (FOXO3) using HepaRG (AID 2283459)
Procedure, shortened: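 HepaRG, 48 h post-dose; 8 conc., half-log from 100 uM, 0.5% DMSO, duplicates; serum-free induction medium. Readout: FOXO3 mRNA, TaqMan qRT-PCR, housekeeping-normalized. Bidirectional curve fit vs DMSO baseline.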

[12] = read-out: ABC Transporter (ABCB1), ABCB1 (gene 5243); assay: LTEA_HepaRG_ABCB1: Life Technologies and Expression Analysis (LTEA) Assay for ABC Transporter (ABCB1) using HepaRG (AID 2283460)
Procedure, shortened: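 Expression of ABCB1 was quantified by qRT-PCR against three housekeeping genes after human HepaRG cultures received test chemicals for 48 hours. Concentrations spanned eight half-log steps topping at 100 uM in 0.5% DMSO; gain or loss of signal was fitted relative to vehicle.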

[13] = read-out: growth arrest and DNA damage 45 (GADD45B), GADD45B (gene 4616); assay: LTEA_HepaRG_GADD45B: Life Technologies and Expression Analysis (LTEA) Assay for growth arrest and DNA damage 45 (GADD45B) using HepaRG (AID 2283461)
Procedure, shortened: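 Human HepaRG monolayers receive chemicals for 48 h at eight half-log concentrations, highest 100 uM, in 0.5% DMSO. Expression is measured by TaqMan qRT-PCR and normalized to ACTB, GAPDH and POLR2A.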

[14] = read-out: ABC Transporter (ABCC3), ABCC3 (gene 8714); assay: LTEA_HepaRG_ABCC3: Life Technologies and Expression Analysis (LTEA) Assay for ABC Transporter (ABCC3) using HepaRG (AID 2283462)
Procedure, shortened: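 Transcriptional change of ABCC3 in HepaRG after 48 h treatment, determined by qRT-PCR normalized to endogenous controls. Concentrations spanned eight half-log steps to 100 uM in 0.5% DMSO.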

[15] = read-out: ABC Transporter (ABCB11), ABCB11 (gene 8647); assay: LTEA_HepaRG_ABCB11: Life Technologies and Expression Analysis (LTEA) Assay for ABC Transporter (ABCB11) using HepaRG (AID 2283463)
Procedure, shortened: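 ABCB11 transcript levels are read by Fluidigm TaqMan qRT-PCR after 48 h chemical treatment of human HepaRG cells. Concentrations span 100 uM downward in half-log steps with 0.5% DMSO; gain or loss is fitted against DMSO controls.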

[16] = read-out: ABC Transporter (ABCC2), ABCC2 (gene 1244); assay: LTEA_HepaRG_ABCC2: Life Technologies and Expression Analysis (LTEA) Assay for ABC Transporter (ABCC2) using HepaRG (AID 2283464)
Procedure, shortened: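 After plating and 48 h culture, HepaRG medium is replaced with serum-free induction medium and chemicals are added (8 concentrations, max 100 uM, 0.5% DMSO) for 48 h. Total RNA then undergoes qRT-PCR for ABCC2 with housekeeping normalization.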

[17] = read-out: Broad substrate specificity ATP-binding cassette transporter ABCG2 (Homo sapiens) (UniProt Q9UNQ0); assay: LTEA_HepaRG_ABCG2: Life Technologies and Expression Analysis (LTEA) Assay for ABC Transporter (ABCG2) using HepaRG (AID 2283465)
Procedure, shortened: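 Read-out is ABCG2 mRNA induction or loss quantified by qRT-PCR after 48 h chemical treatment of human HepaRG cells, normalized to three housekeeping genes. Concentrations reached 100 uM top in half-log steps; fitting was bidirectional against 0.5% DMSO.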

Measured: AC50

Chain of Broad substrate specificity ATP-binding cassette transporter ABCG2 (Homo sapiens) (Q9UNQ0 whole entry, looked up): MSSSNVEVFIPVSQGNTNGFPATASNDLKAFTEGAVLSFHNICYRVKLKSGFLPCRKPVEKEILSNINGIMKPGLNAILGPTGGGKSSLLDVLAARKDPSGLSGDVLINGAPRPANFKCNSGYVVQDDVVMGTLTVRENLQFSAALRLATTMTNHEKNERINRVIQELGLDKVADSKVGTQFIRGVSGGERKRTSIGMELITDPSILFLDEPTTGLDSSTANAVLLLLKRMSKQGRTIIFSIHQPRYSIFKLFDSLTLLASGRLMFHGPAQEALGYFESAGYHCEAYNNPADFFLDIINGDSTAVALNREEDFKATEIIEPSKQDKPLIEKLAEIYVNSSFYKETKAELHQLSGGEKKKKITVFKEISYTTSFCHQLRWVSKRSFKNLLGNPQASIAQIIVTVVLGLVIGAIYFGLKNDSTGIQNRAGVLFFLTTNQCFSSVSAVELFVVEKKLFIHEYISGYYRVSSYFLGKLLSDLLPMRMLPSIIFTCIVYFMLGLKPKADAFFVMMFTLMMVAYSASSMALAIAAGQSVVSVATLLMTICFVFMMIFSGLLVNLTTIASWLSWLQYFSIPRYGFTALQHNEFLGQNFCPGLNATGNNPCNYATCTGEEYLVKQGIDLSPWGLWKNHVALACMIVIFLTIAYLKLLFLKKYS
Chain of Fatty acid synthase (Homo sapiens) (P49327 whole entry, looked up): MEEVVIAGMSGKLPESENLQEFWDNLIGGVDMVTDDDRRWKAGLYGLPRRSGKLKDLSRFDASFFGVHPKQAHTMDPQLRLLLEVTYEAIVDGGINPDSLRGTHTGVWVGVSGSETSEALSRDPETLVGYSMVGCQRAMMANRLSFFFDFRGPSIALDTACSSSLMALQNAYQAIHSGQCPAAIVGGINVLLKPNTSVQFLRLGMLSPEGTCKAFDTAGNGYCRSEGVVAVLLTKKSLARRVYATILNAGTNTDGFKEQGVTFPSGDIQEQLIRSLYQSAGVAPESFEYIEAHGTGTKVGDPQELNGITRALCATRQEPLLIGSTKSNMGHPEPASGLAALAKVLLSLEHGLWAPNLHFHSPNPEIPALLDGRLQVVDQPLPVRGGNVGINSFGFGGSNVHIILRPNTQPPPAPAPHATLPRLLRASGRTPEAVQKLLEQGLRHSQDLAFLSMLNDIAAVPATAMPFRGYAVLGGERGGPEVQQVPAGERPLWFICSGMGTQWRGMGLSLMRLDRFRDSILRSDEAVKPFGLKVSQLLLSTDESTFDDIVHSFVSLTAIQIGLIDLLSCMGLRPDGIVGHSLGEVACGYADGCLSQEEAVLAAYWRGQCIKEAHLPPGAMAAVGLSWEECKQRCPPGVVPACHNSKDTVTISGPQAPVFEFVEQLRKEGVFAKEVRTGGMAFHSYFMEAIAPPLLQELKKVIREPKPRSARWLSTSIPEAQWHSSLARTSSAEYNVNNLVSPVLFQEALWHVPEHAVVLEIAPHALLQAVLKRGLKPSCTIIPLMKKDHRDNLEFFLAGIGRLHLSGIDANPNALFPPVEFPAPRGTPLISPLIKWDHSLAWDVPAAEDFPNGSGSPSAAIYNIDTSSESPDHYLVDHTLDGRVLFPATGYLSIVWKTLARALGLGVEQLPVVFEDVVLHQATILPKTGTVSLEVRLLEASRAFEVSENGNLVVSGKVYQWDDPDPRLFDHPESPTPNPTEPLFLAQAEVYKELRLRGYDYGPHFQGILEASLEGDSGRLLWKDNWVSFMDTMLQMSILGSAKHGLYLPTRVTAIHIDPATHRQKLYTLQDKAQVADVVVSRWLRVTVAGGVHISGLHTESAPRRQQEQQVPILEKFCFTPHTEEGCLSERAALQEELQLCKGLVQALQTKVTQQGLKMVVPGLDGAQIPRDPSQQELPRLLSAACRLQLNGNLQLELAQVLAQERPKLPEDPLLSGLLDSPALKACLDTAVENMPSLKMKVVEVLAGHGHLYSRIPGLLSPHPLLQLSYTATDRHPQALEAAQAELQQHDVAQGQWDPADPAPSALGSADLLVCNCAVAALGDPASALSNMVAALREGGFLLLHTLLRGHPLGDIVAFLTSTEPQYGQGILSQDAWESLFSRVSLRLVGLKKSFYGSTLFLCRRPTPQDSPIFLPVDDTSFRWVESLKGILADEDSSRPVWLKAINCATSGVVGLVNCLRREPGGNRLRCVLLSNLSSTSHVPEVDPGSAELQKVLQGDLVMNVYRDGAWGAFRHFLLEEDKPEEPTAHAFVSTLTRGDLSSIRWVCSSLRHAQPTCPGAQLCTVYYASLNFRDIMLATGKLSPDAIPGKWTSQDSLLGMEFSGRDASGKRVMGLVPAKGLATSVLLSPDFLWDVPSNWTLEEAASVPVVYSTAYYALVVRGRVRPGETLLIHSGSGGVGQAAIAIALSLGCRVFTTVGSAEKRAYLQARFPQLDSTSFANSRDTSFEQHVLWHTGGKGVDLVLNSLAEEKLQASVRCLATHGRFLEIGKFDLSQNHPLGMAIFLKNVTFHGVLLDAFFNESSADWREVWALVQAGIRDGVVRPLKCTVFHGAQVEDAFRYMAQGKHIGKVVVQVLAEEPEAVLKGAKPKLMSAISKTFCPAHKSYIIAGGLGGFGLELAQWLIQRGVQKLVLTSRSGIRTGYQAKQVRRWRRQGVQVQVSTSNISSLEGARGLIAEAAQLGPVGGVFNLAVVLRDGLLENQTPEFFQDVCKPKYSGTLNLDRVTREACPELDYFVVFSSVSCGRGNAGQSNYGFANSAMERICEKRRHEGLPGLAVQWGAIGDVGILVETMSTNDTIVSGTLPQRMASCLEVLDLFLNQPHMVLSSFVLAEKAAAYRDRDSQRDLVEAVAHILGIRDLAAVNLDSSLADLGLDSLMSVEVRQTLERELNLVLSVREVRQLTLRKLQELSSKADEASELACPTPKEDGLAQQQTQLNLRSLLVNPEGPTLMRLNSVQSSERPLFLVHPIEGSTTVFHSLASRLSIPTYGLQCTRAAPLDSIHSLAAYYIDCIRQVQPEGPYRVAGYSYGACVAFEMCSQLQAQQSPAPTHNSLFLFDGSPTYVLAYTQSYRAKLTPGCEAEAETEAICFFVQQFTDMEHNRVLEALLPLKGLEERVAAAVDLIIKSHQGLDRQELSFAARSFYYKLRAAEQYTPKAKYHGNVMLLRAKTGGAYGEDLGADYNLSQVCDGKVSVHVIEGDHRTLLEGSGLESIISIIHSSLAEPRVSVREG

Cc1ccc(N)cc1
inactive: all assays above

[Cl-].[Cl-].[Hg+2]
active: [7] 50 µM | [13] 50 µM
inactive: all other assays above

CS(=O)(=O)NC(=O)c1cc(Oc2ccc(C(F)(F)F)cc2Cl)ccc1[N+](=O)[O-]
active: [7] 39.3 µM | [12] 0.644 µM | [15] 50 µM | [16] 6.32 µM
inactive: all other assays above

CC(C)(C)OOC(=O)c1ccccc1
active: [7] 83.2 µM
not listed: [3]
inactive: all other assays above

OCCCBr
inactive: all assays above

C[N+](C)(C)CC1CO1 (stereo not drawn)
active: [7] 50 µM
inactive: all other assays above

CN(C)C(=O)Nc1ccc(Cl)cc1
active: [7] 38 µM
not listed: [3]
inactive: all other assays above

CC(O)CCO (stereo not drawn)
not listed: [3]
inactive: all other assays above
